{"source": "the supplement of paper PMC7411054", "note": "Where a name gives a salt, the structure may show the parent alone. Unmarked numbers belong to inactive results.", "data": [{"tested_on": "HepG2-TP53BP1-CLTA", "assay": "phenotypically active (imaging signature differs from DMSO and reproducible) at any of 0.3-9 uM (binary (1 = active, 0 = inactive)); higher = active", "conditions": "treatment time: 24 h", "method_in_brief": "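Two criteria together defined phenotypic activity: deviation and reproducibility. Deviation meant ≥3 of 4 wells beyond the 95th percentile of Euclidean distances in solvent control wells, and reproducibility meant a median replicate Pearson correlation above the 95th percentile of non-replicates. Wells had been treated for 24 h at 0.3, 1, 3 or 9 µM in fifteen gene-edited A549, HepG2 and WPMY1 reporter lines before live imaging.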", "values": [{"smiles": "CC[C@H]1CN2CC[C@H]1C[C@@H]2[C@@H](O)c1ccnc2ccc(OC)cc12", "note": "[Hydroquinidine HCl]", "phenotypically active": 0}, {"smiles": "COc1cc2c(c(OC)c1OC)-c1ccc(O)c(=O)cc1[C@@H](N)CC2", "note": "[Trimethylcolchicinic acid]", "phenotypically active": 0}, {"smiles": "C[C@@]1(CO)[C@H](O)CC[C@@]2(C)[C@H]1CC[C@H]1C[C@@H]3C[C@@]12CC[C@]3(O)CO", "note": "[Aphidicolin]", "phenotypically active": "1 (active)"}, {"smiles": "COC(=O)[C@@]1(O)C[C@H]2O[C@]1(C)n1c3ccccc3c3c4c(c5c6ccccc6n2c5c31)C(=O)NC4", "phenotypically active": "1 (active)"}, {"smiles": "COc1ccc(N(C(=O)Oc2c(C)cccc2C)c2ccnc(Nc3ccc(N4CCN(C)CC4)cc3)n2)c(OC)c1", "phenotypically active": "1 (active)"}, {"smiles": "COc1ccc2c(c[n+](C)c3c4cc5c(cc4ccc23)OCO5)c1OC", "note": "[Chelerythrine chloride]", "phenotypically active": "1 (active)"}, {"smiles": "CC[C@@H]1C=CC=CC[C@H](C)[C@@H](O)[C@](C)(O)C(=O)[C@H](C)[C@@H](O)[C@H](C)C(=O)[C@H](C)[C@@H](O)[C@H](C)C=CC(=O)O[C@H]2[C@@H](C)[C@@H](CC1)O[C@@]1(CC[C@@H](C)[C@@H](C[C@H](C)O)O1)[C@@H]2C", "note": "[Oligomycin A]", "phenotypically active": "1 (active)"}, {"smiles": "CC(C)[C@@]1(NC(=O)[C@@H]2C[C@@H]3c4cccc5[nH]cc(c45)C[C@H]3N(C)C2)O[C@@]2(O)[C@@H]3CCCN3C(=O)[C@H](Cc3ccccc3)N2C1=O", "note": "[Dihydroergocristine mesylate]", "phenotypically active": "1 (active)"}, {"smiles": "O=c1[nH]c2ccccc2n1C1CCN(CCCC(c2ccc(F)cc2)c2ccc(F)cc2)CC1", "note": "[pimozide]", "phenotypically active": 0}, {"smiles": "C[C@]12CC[C@H]3[C@@H](CC[C@]4(O)C[C@@H](O)CC[C@]34C=O)[C@@]1(O)CC[C@@H]2C1=CC(=O)OC1", "note": "[Strophanthidin]", "phenotypically active": "1 (active)"}, {"smiles": "CN1CCC2=C[C@H](O)[C@H]3OC(=O)c4cc5c(cc4[C@H]3[C@@H]21)OCO5", "note": "[Hippeastrine hydrobromide]", "phenotypically active": 0}, {"smiles": "C=C1[C@@H](O)C2C=CC[C@H](C)C(=O)[C@](C)(O)C=C[C@@H](OC(C)=O)[C@]23C(=O)N[C@H](Cc2ccccc2)[C@@H]3[C@@H]1C", "note": "(stereo partly specified) [Cytochalasin D]", "phenotypically active": "1 (active)"}, {"smiles": "COc1ccc(C[C@H]2NC[C@H](O)[C@H]2OC(C)=O)cc1", "note": "[Anisomycin]", "phenotypically active": "1 (active)"}, {"smiles": "C[C@@H]1CC[C@H]2[C@@H](C)C(=O)O[C@@H]3O[C@@]4(C)CC[C@@H]1[C@]32OO4", "note": "[Artemisinin]", "phenotypically active": "1 (active)"}, {"smiles": "O=C1NC(=O)c2c1c1c3ccccc3n3c1c1c2c2ccccc2n1C1CCC3O1", "phenotypically active": "1 (active)"}, {"smiles": "Cc1sc2c(c1C)C(c1ccc(Cl)cc1)=N[C@@H](CC(=O)OC(C)(C)C)c1nnc(C)n1-2", "phenotypically active": "1 (active)"}, {"smiles": "CN1C[C@H](C(=O)N[C@]2(C)O[C@@]3(O)[C@@H]4CCCN4C(=O)[C@H](Cc4ccccc4)N3C2=O)C[C@@H]2c3cccc4[nH]cc(c34)C[C@H]21.CN1C[C@H](C(=O)N[C@]2(C)O[C@@]3(O)[C@@H]4CCCN4C(=O)[C@H](Cc4ccccc4)N3C2=O)C[C@@H]2c3cccc4[nH]cc(c34)C[C@H]21", "note": "[dihydroergotamine]", "phenotypically active": "1 (active)"}, {"smiles": "C[C@@]12C(=O)OC(=O)[C@]1(C)[C@H]1CC[C@@H]2O1", "note": "[Cantharidin]", "phenotypically active": "1 (active)"}, {"smiles": "COc1cc2c(c(OC)c1OC)-c1ccc(OC)c(=O)cc1[C@@H](NC(C)=O)CC2", "note": "[colchicine]", "phenotypically active": "1 (active)"}, {"smiles": "CC(C)(O)[C@H]1O[C@H]2CC[C@@]3(C)[C@@](O)(CC[C@H]4Cc5c([nH]c6ccccc56)[C@@]43C)C2=CC1=O", "note": "[paxilline]", "phenotypically active": "1 (active)"}, {"smiles": "N#CC(C#N)=NNc1cccc(Cl)c1", "phenotypically active": "1 (active)"}, {"smiles": "Cc1c(C(=O)Nc2cccc(C(F)(F)F)c2)cc(-c2ccccc2)n1CCCN1CCOCC1", "phenotypically active": 0}, {"smiles": "CCN1CCN(C(=O)Cc2ccc(Nc3ncc(F)c(Nc4ccc(C(=O)Nc5ccccc5Cl)cc4)n3)cc2)CC1", "phenotypically active": "1 (active)"}, {"smiles": "CC(C)(C)c1cc(C=C(C#N)C#N)cc(Br)c1O", "phenotypically active": 0}, {"smiles": "O=C(NCCN1CCC2(CC1)C(=O)NCN2c1cccc(F)c1)c1ccc(F)c(F)c1", "note": "[ML 298 hydrochloride]", "phenotypically active": "1 (active)"}, {"smiles": "CC(C)(N)Cc1ccccc1", "note": "[phentermine]", "phenotypically active": 0}, {"smiles": "CCn1cnc2c(Nc3cccc(Cl)c3)nc(N[C@H]3CCCC[C@H]3N)nc21", "phenotypically active": "1 (active)"}, {"smiles": "O=C(Nc1ccncc1)C(=O)c1cn(Cc2ccc(Cl)cc2)c2ccccc12", "note": "[Indibulin]", "phenotypically active": "1 (active)"}, {"smiles": "CC[C@@H](C(=O)[C@@H](C)[C@@H](O)[C@H](C)[C@@H]1O[C@@H]([C@@H](CC)C(=O)O)CC[C@@H]1C)[C@H]1O[C@]2(C=C[C@@H](O)[C@]3(CC[C@@](C)([C@H]4CC[C@](O)(CC)[C@H](C)O4)O3)O2)[C@H](C)C[C@@H]1C", "note": "[Salinomycin Sodium]", "phenotypically active": "1 (active)"}, {"smiles": "CC[C@@H](CO)NC(=O)[C@@H]1C=C2c3cccc4c3c(cn4C)C[C@H]2N(C)C1", "note": "[methysergide]", "phenotypically active": 0}, {"smiles": "CN1C[C@H](C(=O)N[C@]2(C)O[C@@]3(O)[C@@H]4CCCN4C(=O)[C@H](Cc4ccccc4)N3C2=O)C=C2c3cccc4[nH]cc(c34)C[C@H]21", "note": "[ergotamine]", "phenotypically active": "1 (active)"}, {"smiles": "C[C@H](CCC(=O)O)C[C@H](C)C[C@H](C)C(=O)/C=C(\\O)[C@H](C)C[C@H](C)C/C=C/[C@@H](C)[C@@H](O)[C@@H](C)[C@@H](O)C[C@@H]1CC[C@@](C)([C@H]2CC[C@@](C)([C@@H](C)O)O2)O1", "note": "[Ionomycin free acid]", "phenotypically active": 0}, {"smiles": "N#CC(C#N)=NNc1ccc(OC(F)(F)F)cc1", "phenotypically active": "1 (active)"}, {"smiles": "COC1=CC(C)=C[C@@H](C)[C@@H](O)[C@@H](C)CC(C)=CC=C[C@H](OC)[C@@H]([C@@H](C)[C@@H](O)[C@H](C)[C@@]2(O)C[C@@H](O)[C@H](C)[C@@H](C(C)C)O2)OC1=O", "note": "[Bafilomycin A1]", "phenotypically active": "1 (active)"}, {"smiles": "COc1cc([C@@H]2c3cc4c(cc3[C@H](O)[C@H]3COC(=O)[C@H]23)OCO4)cc(OC)c1OC", "note": "[Podophyllotoxin]", "phenotypically active": "1 (active)"}, {"smiles": "CC[C@]12C=CCN3CC[C@]4(C(=C(C(=O)OC)C1)Nc1ccccc14)[C@@H]32", "note": "[Tabersonine dichlorhydrate]", "phenotypically active": "1 (active)"}]}]}
